Assay results taken from PubChem BioAssay (NCATS).
Several values for one entry are separate records, joined by “and”; a condition that tells them apart may be missing. Equal entries are not always repeated. Records with an inconclusive call do not appear. Activity calls are given as the source filed them. Unless noted, the call rests on the fitted dose curve; in most records, active means well fitted curve in the direction sought with a large enough effect; inconclusive means small, poorly fitted or top-dose-only effect, or another doubt; inactive means no such curve, though single readings can be large; an effect the other way counts as inactive or inconclusive.

Key:
[1] = test system: Zika virus NS2B-NS3 protease; experiment: Primary screen GU AMC qHTS for Zika virus inhibitors (AID 1347154);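 further: 0% = no-inhibitor control and -100% = no-enzyme control; nearly all actives have a fitted effect of over 70% in size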
Summary of the method: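 Unlinked Zika NS2B hydrophilic domain/NS3 protease domain noncovalent complex (25 nM final) in 10 mM Tris-HCl pH 8.0, 0.01% Tween 20, with AMC peptide substrate. Fluorescence (ex 340, em 450 nm) change over 15 min, room temperature; percent inhibition fitted to 4-parameter Hill equation.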

[2] = Primary qHTS for small molecule stabilizers of the endoplasmic reticulum resident proteome: Secreted ER Calcium Modulated Protein (SERCaMP) assay (AID 1508630); further: on the % scale 0 is the no-effect control and ±100 the full control effect
Summary of the method: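 GLuc-SERCaMP-expressing SH-SY5Y cells, pretreated 16 h with compound, are challenged with thapsigargin to empty ER calcium stores; after 4 h, coelenterazine is added directly to the medium and luminescence is imaged.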

[3] = AP1 Signaling Pathway (AID 357; active means well fitted curve in either direction with a large enough effect, not every such curve was filed as active; further: on the % scale 0 is the no-effect control and ±100 the full control effect); details: ME-180 AP-1-bla reporter, EGF-induced, beta-lactamase ratio, 5 h
Summary of the method: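 ME-180 cells with beta-lactamase reporter under AP-1 response element, stimulated with EC50 EGF; compounds tested in titration series, 5 h at 37 °C. CCF4 substrate added 2.5 h at room temperature; 460/530 nm emission ratio gave %activity and AC50.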

[4] = biological target: Cytochrome P450 1A2 (Homo sapiens) (UniProt P05177); experiment: p450-cyp1a2 (AID 410; calls by dose curve;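 further: -100% = full effect of reference inhibitor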)
Summary of the method: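 Inhibition was calculated relative to 57 uM furafylline (full inhibition). The reaction used human CYP1A2 at 20nM with Luciferin-ME at its Km, 100uM, driven by an NADPH-regenerating system for 60 min at room temperature.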

[5] = NFAT Signaling Pathway (AID 444; active means well fitted curve in either direction with a large enough effect, not every such curve was filed as active;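 further: carbachol stimulus at about its EC50 of 1 µM final; on the % scale 0 is the no-effect control and ±100 the full control effect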); details: Jurkat NFAT-bla M1, carbachol, beta-lactamase ratio, 5 h
Summary of the method: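 Jurkat cells carrying an NFAT-driven β-lactamase reporter and co-transfected muscarinic M1 receptor were treated with compound plus carbachol (1 uM final, an EC50 level) for 5 h at 37 °C. CCF4 loading followed for 1 h at RT; 460/530 nm ratio gave %activity.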

[6] = Stat Signaling Pathway (AID 446; active means well fitted curve in either direction with a large enough effect, not every such curve was filed as active;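 further: ME-180 cervical cancer cells given 40 pM IL-6 alongside compound; SIE-controlled beta-lactamase reporter measured as 460/530 nm FRET emission ratio; on the % scale 0 is the no-effect control and ±100 the full control effect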); details: ME-180 SIE beta-lactamase reporter, IL-6 stimulated, 5 h
Summary of the method: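 ME-180 SIE-bla cells; overnight plating; cpd + IL-6 40 pM, 5 h, 37 C; LiveBLAzer 2.5 h RT; 460/530 nm emission ratio. Normalized to 300 pM IL-6 and 125 nM JAK inhibitor controls.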

[7] = biological target: Glucocorticoid receptor (Homo sapiens) (UniProt P04150); experiment: GR-GFP Redistribution (AID 450;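 active means compounds whose dose series gives a full or clear partial fitted curve of increased nuclear translocation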; further: potency means the concentration at half of the fitted maximal effect); details: U2OS GR-GFP nuclear translocation, laser cytometry, 2 h
[8] = biological target: Glucocorticoid receptor (Homo sapiens) (UniProt P04150); experiment: GR-EFC Redistribution (AID 451; calls by dose curve; further: potency means the concentration at half of the fitted maximal effect); details: CHO-K1 GR-EFC translocation, beta-gal luminescence, 2 h
Summary of the method: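 CHO-K1 cells stably expressing nuclear-localized β-gal enzyme acceptor and GR fused C-terminally to the enzyme donor fragment; ligand-driven nuclear translocation restores β-gal by complementation. Compounds titrated up to 46 uM final, 2 h at 37 °C; luminescence read.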

[9] = biological target: Mitogen-activated protein kinase 10 (Mus musculus) (UniProt Q61831); experiment: JNK3 AlphaScreen Assay (AID 530; active means well fitted curve in either direction with a large enough effect, not every such curve was filed as active)
Summary of the method: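 JNK3 came from HepG2 lysates pre-activated with IL-1beta and TNF-alpha and phosphorylated biotinylated GST-cJun (1-79) at 10 uM ATP, pH 7.6, room temperature. Compounds were titrated. AlphaScreen signal used anti-phospho-cJun (Ser73) antibody.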

[10] = biological target: 3',5'-cyclic-AMP phosphodiesterase 4B (Homo sapiens) (UniProt Q07343); experiment: qHTS Assay for Inhibitors of PDE-IV (AID 607; active means well fitted activation curve with a large enough effect in the main read-out, with a control signal flat, not every such curve was filed as active; further: % of control where 0% means no effect)
Summary of the method: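 ACTOne HEK293 cells carry a modified cAMP-gated CNG channel and express endogenous PDE4; plated 1000 cells/well, compounds up to 22.9 uM final. Membrane-potential dye fluorescence (ex 535/em 590) was read; parental cells received 10 uM forskolin + 100 uM RO 20-1724.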

[11] = biological target: Guanine nucleotide-binding protein G(i) subunit alpha-1 (Homo sapiens) (UniProt P63096); experiment: qHTS Assay for Inhibitors of RGS12 GoLoco Motif Activity (Green Fluorophore) (AID 879);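 further: 0% = labeled peptide with Gαi1 and full inhibition = labeled peptide alone without protein; negative values mean loss of peptide binding seen as reduced polarization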
Summary of the method: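 Fluorescence polarization assay: 50 nM Gαi1 with 10 nM FITC-labeled RGS12 GoLoco peptide in 10 mM Tris pH 7.5, 150 mM NaCl, 0.1 mM GDP, 0.05% NP40, 10 min at room temperature with compound.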

[12] = biological target: Cytochrome P450 2C9 (Homo sapiens) (UniProt P11712); experiment: qHTS Assay for Inhibitors and Substrates of Cytochrome P450 2C9 (AID 883); further: on the % scale 0 is the no-effect control and ±100 the full control effect; nearly all actives have a fitted effect of over 60% in size
Summary of the method: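 A luminogenic readout tracked human CYP2C9 (10nM) converting deoxyluciferin (100uM, at KM) in 25mM KPO4 during 60 min at 37C with regenerated NADPH. Values normalized to 57uM sulphaphenazole as complete inhibition.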

[13] = biological target: Cytochrome P450 3A4 (Homo sapiens) (UniProt P08684); experiment: qHTS Assay for Inhibitors and Substrates of Cytochrome P450 3A4 (AID 884); further: on the % scale 0 is the no-effect control and ±100 the full control effect; nearly all actives have a fitted effect of over 50% in size
Summary of the method: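 20 nM human CYP3A4 with 25 uM Luciferin-PPXE (at KM) in 200 mM KPO4, preincubated 10 min with compound; NADPH regeneration started a 60 min RT reaction. Luciferin detected by luminescence, normalized to 57 uM ketoconazole as full inhibition.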

[14] = biological target: Cytochrome P450 2D6 (Homo sapiens) (UniProt P10635); experiment: qHTS Assay for Inhibitors and Substrates of Cytochrome P450 2D6 (AID 891);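 further: luciferin methyl ether substrate demethylated by CYP2D6 with NADPH regeneration; on the % scale 0 is the no-effect control and ±100 the full control effect; nearly all actives have a fitted effect of over 60% in size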
Summary of the method: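 Human CYP2D6 (5 nM) with 30 uM Luciferin-ME EGE (at Km) in 100 mM KPO4, compound preincubated 10 min, then NADPH regeneration system for 60 min at room temperature. Luciferin read by luminescence; normalized to 1.43 uM quinidine.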

[15] = qHTS Assay for Identification of Small Molecule Antagonists for NFkB Signaling Pathway (AID 895; active means well fitted inhibition curve with a large enough effect in the signal ratio, with a control signal flat, not every such curve was filed as active; the % refers to the signal ratio; further: on the % scale 0 is the no-effect control and ±100 the full control effect)
Summary of the method: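 NFkB-bla ME-180 cervical carcinoma cells with beta-lactamase reporter under NFkB response element; compounds added, then TNF alpha at 10 pM final (EC50), 5 h at 37 C. LiveBLAzer substrate 2 h, room temperature; emission 460/530 nm at 405 nm excitation.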

[16] = biological target: Cytochrome P450 2C19 (Homo sapiens) (UniProt P33261); experiment: qHTS Assay for Inhibitors and Substrates of Cytochrome P450 2C19 (AID 899); further: on the % scale 0 is the no-effect control and ±100 the full control effect; nearly all actives have a fitted effect of over 60% in size
Summary of the method: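 NADPH-dependent conversion of Luciferin-H EGE (10uM, at KM) by 5nM enzyme in 50mM KPO4, 60 min at 37C following 10 min compound preincubation. Stopped with luciferin detection buffer; luminescence read after 20 min.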

[17] = Confirmation and Secondary Assay for Modulators of Hemoglobin Beta Chain Splicing at IVS2 654 locus (AID 910);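 further: per-well total GFP intensity by laser scanning cytometry after 2-day treatment; % of control where 0% means no effect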
Summary of the method: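 HeLa cells stably carrying EGFP interrupted by mutant beta-globin IVS2-654 intron (CMV-driven) were treated with compound for 2 days at 37C; corrected splicing was scored as total peak GFP intensity per well (488 nm excitation, 500-520 nm emission).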

[18] = qHTS Assay for Identification of Small Molecule Agonists for Thrombopoietin (TPO) Signaling Pathway (AID 917); further: on the % scale 0 is the no-effect control and ±100 the full control effect
Summary of the method: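 IL-3-dependent murine pro-B Ba/F3 cells, stably transfected with human TPO receptor and GpIIb-promoter luciferase, are incubated 24 hrs at 37 C with test compound and 26 pM TPO; luciferase signal is read after 10 min at room temperature.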

[19] = Confirmation and Secondary Assay for Modulators of Hemoglobin Beta Chain Splicing at IVS2 705 locus (AID 930);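 further: HeLa cells stably expressing the EGFP-705 splicing reporter; GFP fluorescence per well restored by corrected splicing of the IVS2-705 intron in EGFP; % of control where 0% means no effect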
Summary of the method: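 Secondary splice-site specificity test uses HeLa expressing CMV-driven EGFP interrupted by IVS2-705; cells were treated 2 days at 37C with 500 nM antisense PNA as positive control.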

[20] = biological target: Pyruvate kinase (Leishmania mexicana) (UniProt Q27686); experiment: qHTS Validation Assay for Inhibitors of Leishmania Mexicana Pyruvate Kinase (AID 945);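 further: 0% = DMSO only neutral control wells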
Summary of the method: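 Read-out: luminescence from PKLight stop/detection reagent, data normalized to DMSO. Reaction: 0.2 nM E451W LmPYK, 0.5 mM PEP, 0.1 mM ADP, pH 7.2, 1 h room temperature.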

[21] = biological target: Pyruvate kinase PKM (Homo sapiens) (UniProt P14618); experiment: qHTS Assay for Activators of Human Muscle Pyruvate Kinase (AID 954; active means well fitted curve in the direction sought with a large enough effect, not every such curve was filed as active;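 further: 0% = uninhibited enzyme and -100% = no enzyme or full thiadiazolimine inhibition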)
Summary of the method: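 Luminescence from a luciferase ATP-detection/stop reagent reported PKM2 activity. Reactions contained 0.1 nM purified human enzyme, 0.5 mM PEP, 0.1 mM ADP and 7 mM MgCl2 at pH 7.2, run 1 h at RT.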

[22] = biological target: alpha-glucosidase (Oryza sativa, rice) (UniProt Q653V4); experiment: Counterscreen for Glucocerebrosidase Inhibitors: qHTS Assay for Rice alpha-Glucosidase at pH 5.0 (AID 997);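 further: 0% = full activity with enzyme and -100% = basal without enzyme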
Summary of the method: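 Rice alpha-glucosidase (4 nM final) with 400 uM 4-methylumbelliferyl-alpha-D-glucopyranoside in citrate buffer pH 5.0, 20 min at room temperature, stopped at pH 10; fluorescence 365/440 nm, compounds 0.7 nM–77 uM, AC50 from Hill fits.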

[23] = qHTS Assay for Lipid Storage Modulators (AID 1519; calls by dose curve); details: Drosophila S3 cells, BODIPY lipid droplet/cell ratio, laser cytometry, cells loaded with oleic acid
Summary of the method: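 Cells seeded at 5,000 per well were treated with compounds over a concentration series and loaded with oleic acid (400 uM, as added). Lipid droplet fluorescence (488 nm excitation, 500-530 nm channel) was read by laser-scanning cytometry and normalized to 20 uM Triacsin C.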

[24] = biological target: Ubiquitin carboxyl-terminal hydrolase 1 (Homo sapiens) (UniProt O94782); experiment: Inhibitors of USP1/UAF1: Pilot qHTS (AID 504865);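 further: rhodamine fluorescence freed from ubiquitin-rhodamine substrate followed over time; top concentration of the series differs between compounds; on the % scale 0 is the no-effect control and ±100 the full control effect; nearly all actives have a fitted effect of over 35% in size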
Summary of the method: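 Enzyme-free wells gave the negative control, while test wells held 1nM USP1/UAF1 preincubated with compound for 15 min at room temperature. Ub-Rho at 150nM final started the reaction, and fluorescence at 480/540 nm was recorded kinetically.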

[25] = biological target: DNA dC->dU-editing enzyme APOBEC-3G (Homo sapiens) (UniProt Q9HC16); experiment: qHTS for inhibitors of Vif-A3G interactions: Validation (AID 588379); further: 0% is about no effect
Summary of the method: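 HeLa cells stably expressing Vif and A3G-eYFP, 700 cells/well, incubated overnight at 37 deg C, then exposed to compound overnight at 37 deg C. Inhibition of Vif-mediated degradation read as increased yellow fluorescence (Ex 488/Em 500-530) by laser-scanning cytometry.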

[26] = measured here: cell count channel max response
[27] = measured here: lipid channel max response

Sequence of 3',5'-cyclic-AMP phosphodiesterase 4B (Homo sapiens) (Q07343 whole entry, looked up): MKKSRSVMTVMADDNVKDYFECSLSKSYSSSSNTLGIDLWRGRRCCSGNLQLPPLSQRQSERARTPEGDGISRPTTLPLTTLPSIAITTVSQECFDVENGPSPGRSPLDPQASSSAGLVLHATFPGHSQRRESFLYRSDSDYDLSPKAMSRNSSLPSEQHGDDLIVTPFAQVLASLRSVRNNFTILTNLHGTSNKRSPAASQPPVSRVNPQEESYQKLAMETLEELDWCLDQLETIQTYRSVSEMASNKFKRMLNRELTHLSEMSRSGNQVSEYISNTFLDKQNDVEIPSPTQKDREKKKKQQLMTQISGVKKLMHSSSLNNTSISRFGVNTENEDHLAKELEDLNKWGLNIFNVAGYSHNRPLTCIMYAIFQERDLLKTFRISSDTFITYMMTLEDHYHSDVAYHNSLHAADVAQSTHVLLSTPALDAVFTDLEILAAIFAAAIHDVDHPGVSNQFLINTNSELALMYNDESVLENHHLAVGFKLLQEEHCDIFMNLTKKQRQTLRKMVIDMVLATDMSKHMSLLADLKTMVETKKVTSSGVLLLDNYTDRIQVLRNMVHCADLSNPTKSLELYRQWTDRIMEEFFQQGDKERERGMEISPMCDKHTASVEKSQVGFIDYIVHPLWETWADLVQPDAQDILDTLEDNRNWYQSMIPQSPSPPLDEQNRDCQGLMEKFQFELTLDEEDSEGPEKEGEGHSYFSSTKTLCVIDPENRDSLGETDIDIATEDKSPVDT
Sequence of Glucocorticoid receptor (Homo sapiens) (P04150 whole entry, looked up, the tested form may be a part): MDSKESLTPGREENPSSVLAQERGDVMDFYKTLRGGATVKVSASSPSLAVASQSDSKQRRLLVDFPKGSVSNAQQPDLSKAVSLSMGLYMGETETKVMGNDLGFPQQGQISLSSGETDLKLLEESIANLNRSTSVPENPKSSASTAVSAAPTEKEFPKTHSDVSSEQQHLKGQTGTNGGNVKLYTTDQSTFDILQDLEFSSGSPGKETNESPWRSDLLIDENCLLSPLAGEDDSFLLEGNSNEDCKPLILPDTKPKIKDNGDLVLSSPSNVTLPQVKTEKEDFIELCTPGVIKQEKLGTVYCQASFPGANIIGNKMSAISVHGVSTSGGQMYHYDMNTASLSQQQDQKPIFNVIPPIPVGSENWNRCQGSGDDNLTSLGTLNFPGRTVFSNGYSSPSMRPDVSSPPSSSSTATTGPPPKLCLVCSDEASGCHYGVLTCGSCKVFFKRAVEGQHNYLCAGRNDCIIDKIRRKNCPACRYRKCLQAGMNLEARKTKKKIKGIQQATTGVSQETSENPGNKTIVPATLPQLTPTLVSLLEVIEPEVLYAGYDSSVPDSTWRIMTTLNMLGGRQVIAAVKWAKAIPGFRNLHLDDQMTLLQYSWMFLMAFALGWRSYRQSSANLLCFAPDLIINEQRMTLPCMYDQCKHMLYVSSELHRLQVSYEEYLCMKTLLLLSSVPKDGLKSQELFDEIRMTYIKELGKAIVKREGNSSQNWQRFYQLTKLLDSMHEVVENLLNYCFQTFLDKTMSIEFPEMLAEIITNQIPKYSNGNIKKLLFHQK
Sequence of Cytochrome P450 1A2 (Homo sapiens) (P05177 whole entry, looked up): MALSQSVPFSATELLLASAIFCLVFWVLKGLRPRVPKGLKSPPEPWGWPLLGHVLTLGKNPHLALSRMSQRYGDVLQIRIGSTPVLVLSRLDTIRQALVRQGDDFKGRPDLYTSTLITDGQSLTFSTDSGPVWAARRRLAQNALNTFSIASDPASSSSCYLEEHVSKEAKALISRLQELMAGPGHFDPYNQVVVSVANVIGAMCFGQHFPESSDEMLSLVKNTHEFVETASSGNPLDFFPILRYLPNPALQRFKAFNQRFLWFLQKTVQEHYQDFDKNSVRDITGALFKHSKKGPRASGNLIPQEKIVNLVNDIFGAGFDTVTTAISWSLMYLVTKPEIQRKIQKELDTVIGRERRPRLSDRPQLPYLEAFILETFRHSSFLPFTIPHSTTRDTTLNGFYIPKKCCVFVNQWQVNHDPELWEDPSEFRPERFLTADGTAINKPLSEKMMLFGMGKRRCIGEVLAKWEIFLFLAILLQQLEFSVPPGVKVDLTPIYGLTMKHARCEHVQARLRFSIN
Sequence of DNA dC->dU-editing enzyme APOBEC-3G (Homo sapiens) (Q9HC16 whole entry, looked up): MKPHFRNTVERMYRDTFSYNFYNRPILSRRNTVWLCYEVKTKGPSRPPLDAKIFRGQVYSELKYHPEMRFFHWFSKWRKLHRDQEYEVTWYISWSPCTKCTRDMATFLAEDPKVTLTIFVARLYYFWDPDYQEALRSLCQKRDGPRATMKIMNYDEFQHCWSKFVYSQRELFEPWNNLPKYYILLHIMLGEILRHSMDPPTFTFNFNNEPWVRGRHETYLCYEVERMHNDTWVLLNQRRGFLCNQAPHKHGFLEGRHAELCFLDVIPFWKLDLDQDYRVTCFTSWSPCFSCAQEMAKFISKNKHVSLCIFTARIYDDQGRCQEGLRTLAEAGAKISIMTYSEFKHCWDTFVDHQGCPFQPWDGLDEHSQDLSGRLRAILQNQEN
Sequence of Ubiquitin carboxyl-terminal hydrolase 1 (Homo sapiens) (O94782 whole entry, looked up): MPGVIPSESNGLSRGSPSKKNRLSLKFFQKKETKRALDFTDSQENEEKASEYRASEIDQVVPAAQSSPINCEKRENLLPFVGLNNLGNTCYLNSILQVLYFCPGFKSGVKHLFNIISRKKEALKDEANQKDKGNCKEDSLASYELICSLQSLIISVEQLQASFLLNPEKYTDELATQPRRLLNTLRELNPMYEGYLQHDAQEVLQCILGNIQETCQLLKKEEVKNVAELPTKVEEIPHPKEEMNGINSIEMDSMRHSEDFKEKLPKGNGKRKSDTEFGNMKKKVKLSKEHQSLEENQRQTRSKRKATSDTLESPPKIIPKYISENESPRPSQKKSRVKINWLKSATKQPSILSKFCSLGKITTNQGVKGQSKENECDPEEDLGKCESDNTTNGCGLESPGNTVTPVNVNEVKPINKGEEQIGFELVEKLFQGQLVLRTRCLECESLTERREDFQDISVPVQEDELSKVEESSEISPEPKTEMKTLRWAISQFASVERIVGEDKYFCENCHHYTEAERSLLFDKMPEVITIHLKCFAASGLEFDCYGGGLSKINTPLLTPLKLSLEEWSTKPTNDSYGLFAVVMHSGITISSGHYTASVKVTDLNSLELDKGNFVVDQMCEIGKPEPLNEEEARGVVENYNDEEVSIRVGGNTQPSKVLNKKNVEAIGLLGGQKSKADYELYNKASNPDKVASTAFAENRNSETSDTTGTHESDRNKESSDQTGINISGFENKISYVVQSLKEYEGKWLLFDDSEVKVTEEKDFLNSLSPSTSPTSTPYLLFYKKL
Sequence of Cytochrome P450 2D6 (Homo sapiens) (P10635 whole entry, looked up): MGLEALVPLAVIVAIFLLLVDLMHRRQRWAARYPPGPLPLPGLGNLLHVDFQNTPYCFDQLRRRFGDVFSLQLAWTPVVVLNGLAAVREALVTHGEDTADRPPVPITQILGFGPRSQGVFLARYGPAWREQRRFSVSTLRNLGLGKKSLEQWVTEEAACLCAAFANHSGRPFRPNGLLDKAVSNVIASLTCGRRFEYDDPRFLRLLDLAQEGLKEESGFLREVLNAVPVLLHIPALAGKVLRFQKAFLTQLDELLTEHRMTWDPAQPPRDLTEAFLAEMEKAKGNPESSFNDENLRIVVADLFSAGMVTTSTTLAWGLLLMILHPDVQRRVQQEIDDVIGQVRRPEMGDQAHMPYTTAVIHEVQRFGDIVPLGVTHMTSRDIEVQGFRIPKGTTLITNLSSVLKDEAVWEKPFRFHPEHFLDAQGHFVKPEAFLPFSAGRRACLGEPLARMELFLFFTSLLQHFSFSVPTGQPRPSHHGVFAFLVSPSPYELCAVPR
Sequence of Cytochrome P450 3A4 (Homo sapiens) (P08684 whole entry, looked up): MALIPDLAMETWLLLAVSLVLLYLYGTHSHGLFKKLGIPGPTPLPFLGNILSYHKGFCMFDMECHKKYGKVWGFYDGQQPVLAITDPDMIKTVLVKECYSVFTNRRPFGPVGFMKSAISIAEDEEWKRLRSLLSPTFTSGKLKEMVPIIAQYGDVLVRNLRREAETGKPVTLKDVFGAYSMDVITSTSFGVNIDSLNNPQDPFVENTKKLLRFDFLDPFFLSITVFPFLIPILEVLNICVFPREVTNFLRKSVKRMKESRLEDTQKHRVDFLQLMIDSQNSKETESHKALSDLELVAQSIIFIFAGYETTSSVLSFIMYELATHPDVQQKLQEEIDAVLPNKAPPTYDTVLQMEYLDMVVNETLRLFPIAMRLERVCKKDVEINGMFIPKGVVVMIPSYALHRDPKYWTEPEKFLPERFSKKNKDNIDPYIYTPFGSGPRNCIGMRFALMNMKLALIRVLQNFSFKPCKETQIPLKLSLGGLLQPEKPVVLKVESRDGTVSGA
Sequence of Pyruvate kinase (Leishmania mexicana) (Q27686 2-499 E452W): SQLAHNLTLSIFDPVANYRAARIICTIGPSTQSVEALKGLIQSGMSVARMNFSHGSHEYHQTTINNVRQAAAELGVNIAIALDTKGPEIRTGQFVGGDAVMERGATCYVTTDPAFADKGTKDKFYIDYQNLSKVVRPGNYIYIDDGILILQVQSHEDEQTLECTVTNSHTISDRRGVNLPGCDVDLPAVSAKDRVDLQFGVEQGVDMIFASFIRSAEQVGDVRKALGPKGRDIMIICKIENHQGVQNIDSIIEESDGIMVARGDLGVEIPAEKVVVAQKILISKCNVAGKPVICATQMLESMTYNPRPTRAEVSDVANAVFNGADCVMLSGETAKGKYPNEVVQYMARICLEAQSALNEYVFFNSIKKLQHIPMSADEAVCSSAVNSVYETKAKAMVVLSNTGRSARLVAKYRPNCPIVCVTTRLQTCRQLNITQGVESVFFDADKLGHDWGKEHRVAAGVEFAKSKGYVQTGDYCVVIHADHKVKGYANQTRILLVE

Clc1ccc2ncnc(NCc3ccc4c(c3)OCO4)c2c1
inactive: Potency [1] | Potency [2]

CCCCC[C@H](O)/C=C/[C@@H]1[C@@H](C/C=C\CCCC(=O)O)[C@@H](O)C[C@@H]1O
inactive: activity change, negative = inhibition [1] 11.6% [at 6.83 µM] | activity change, negative = inhibition [2] -25.7% [at 3.88 µM]

O=C1CC[C@H](N2C(=O)c3ccccc3C2=O)C(=O)N1
inactive: activity change, negative = inhibition ([3]; at 17.2 µM (top of the series)) 0.427% | activity change, negative = inhibition ([3]; at 38 µM (top of the series)) -0.244% | Potency [4] | activity change, negative = inhibition ([5]; at 17.2 µM (top of the series)) -1.74% | activity change, negative = inhibition ([5]; at 38 µM (top of the series)) -10.1% | activity, negative = inhibition ([6]; at 17.2 µM (top of the series)) 3.42% | activity, negative = inhibition ([6]; at 38 µM (top of the series)) -18.4% | Potency [7] > 46 µM and > 20.6 µM | Potency [8] > 46 µM and > 20.6 µM | Potency [9] | Potency [10] | outcome [11] | Potency [12] | Potency [13] | Potency [14] | Potency [15] | Potency [16] | outcome [17] | Potency [18] | outcome [19] | Potency [20] | outcome [21] | outcome [22] | activity change, negative = inhibition ([23]; at 25.7 µM (top of the series)) -1.97% | activity change, negative = inhibition ([23]; at 57.5 µM (top of the series)) -4.08% | Potency [24] | Potency [25] | Potency [1] | Potency [2]
11% and -21.2%: max response [23, 26]
5.6% and -23.7%: max response [23, 27]

CCCCC/C=C\C/C=C\C/C=C\C=C\[C@@H](O)CCCC(=O)O
inactive: activity change, negative = inhibition [1] 0.663% [at 0.59 µM] | activity change, negative = inhibition [2] -9.05% [at 0.478 µM]

CCCCCCCCCCCCCC(=O)N[C@H](C)[C@@H](O)c1ccccc1
inactive: activity change, negative = inhibition [1] 6.45% [at 6.83 µM] | activity change, negative = inhibition [2] -4.17% [at 3.88 µM]

CCCCCCCCCCCCCCCCCCc1ccc(C(=O)/C=C/C(=O)O)cc1
inactive: Potency [1] | Potency [2]

CCCCC/C=C\C/C=C\C/C=C\C/C=C\CCCCCC(=O)O
inactive: activity change, negative = inhibition [1] -5.55% [at 6.83 µM] | activity change, negative = inhibition [2] 14.9% [at 3.88 µM]

COc1ccc(C2CC(c3c(O)cc(C)oc3=O)=NCCS2)c(OC)c1 (centres undefined)
inactive: Potency [1] | Potency [2]

CCOC(=O)C12CC1/C(=N\O)c1ccccc1O2 (centres undefined)
inactive: Potency [1] | Potency [2]

CCC(=O)NC1Cc2ccccc2C(c2ccccc2)C1 (centres undefined)
inactive: Potency [1] | Potency [2]

COc1c(C=O)c(O)cc2c1C(=O)c1ccccc1C2=O
inactive: Potency [1] | Potency [2]

COC(=O)[C@@H](c1ccccc1Cl)N1CCc2sccc2C1
inactive: Potency [1] | Potency [2]

NC(=O)C[C@H](NC(=O)Cc1ccc(O)cc1O)C(=O)O
-24%: max response [23, 27]
-23.7%: max response [23, 26]
inactive: Potency [4] | Potency [7] > 46 µM | Potency [8] > 46 µM | Potency [9] | Potency [10] | activity change, negative = inhibition ([23]; at 57.5 µM (top of the series)) -1.96% | Potency [25] | Potency [1] | Potency [2]
